The first experiment has as its system LTK. The note with it: concentration: 1 μM, replicates: in singlicate; n = 1.
Regarding `COC(=O)C(Cc1ccccc1)NC(=O)NC1CCN(c2ccnc(Nc3ccc(F)cc3)n2)C1` (stereo not drawn) [GSK1379714], the “%Inh” value was 0%.
On the same count and under the same terms, the value for `CSc1ccc(-c2nc3n(c2-c2ccncc2)CCC3)cc1` [SKF-105561] was 31%.
Regarding `COc1ccc(Nc2nccc(N3CCC(NC(=O)c4cc5ccccc5s4)C3)n2)cc1` (stereo not drawn) [GSK1379738], the “%Inh” value was determined as 0%.
Same read-out and setting: the value for `Cc1ccc(NC(=O)Nc2ccc(Cl)cc2)cc1-c1ccc(C(=O)Nc2ccncc2)cc1` [GSK1398472] was 2%.
Same read-out and setting: to `CC(C)c1ccc(O)cc1Nc1ccnc2ccc(C(F)(F)F)cc12` [GW482059] belongs 0%; to `COC(=O)c1cccc(NC(=O)NC2CCN(c3ccnc(Nc4ccc(F)cc4)n3)C2)c1` (stereo not drawn) [GSK1379725], 17%; to `O=c1cc(N2CCOCC2)nc2n(Cc3ccccc3F)ccn12` [GSK2297428], 21%.
On the same count and under the same terms, to `Cc1ccccc1-c1cc(-c2c[nH]nc2-c2ccccn2)ccn1` [GW680061] belongs 0%.
As for `COc1ccc(Nc2nccc(NCCNC(=O)Nc3cc(C)ccc3C)n2)cc1` [GSK1379899], the “%Inh” value was 0%.
On the same count and under the same terms, the value for `FC(F)(F)c1ccccc1-c1cc(-c2c[nH]nc2-c2ccccn2)ccn1` [GW679396] was 5%; that for `Cc1ccccc1Cn1ccn2c(=O)cc(N3CCOCC3)nc12` [GSK2269905] was 0%; that for `Cc1ccc(NC(=O)Nc2ccc(Cl)c(C(F)(F)F)c2)cc1-c1ccc(C(=O)Nc2ccncc2)cc1` [GSK1398470] was 4%.
Same read-out and setting: to `CCc1ccc(-c2ccc3c(c2)-c2n[nH]cc2S(=O)(=O)N3C)cc1` belongs 3%; to `CNCc1ccc2nc(NC(=O)c3ccc(C(C)(C)C)cc3)cn2c1`, 12%.
Same read-out and setting: to `Fc1ccc(-c2nn3cccc(F)c3c2-c2ccncc2)cc1` [GW475620] belongs 8%.
As for `CNc1nc(-c2ccc3c(N)n[nH]c3c2)cc(N2C[C@@H](C(=O)Nc3ccccc3)CC[C@H]2C)n1` [GSK2298859], the “%Inh” value worked out at 0%.
Consider `Cc1ccc(NC(=O)Nc2ccccc2F)cc1-c1ccc(C(=O)Nc2ccncc2)cc1` [GSK1398477], for which the “%Inh” value was found to be 16%.
Still for that read-out and setting: to `Cc1ccc(NC(=O)c2ccc(Cl)cc2)cc1-c1ccc(C(=O)Nc2ccncc2)cc1` [GSK1398467] belongs 19%; to `COC(=O)C(NC(=O)NC1CCN(c2ccnc(Nc3ccc(F)cc3)n2)C1)c1ccccc1` (stereo not drawn) [GSK1379712], 30%.
`Nc1nccc(-c2c(-c3ccc(F)cc3)ncn2C2CCN(Cc3ccccc3)CC2)n1` [SB-219980]: the “%Inh” value is on record as 11%.
Still for that read-out and setting: to `NS(=O)(=O)c1cccc(N/C=C2\C(=O)Nc3ccc(S(=O)(=O)Cc4c(Cl)cccc4Cl)cc32)c1` [GSK398099] belongs 0%; to `CN1c2ccc(-c3ccc(C(N)=O)cc3)cc2-c2[nH]ncc2S1(=O)=O`, 0%.
Same read-out and setting: to `CNC(=O)c1ccc(C)c(-n2c(C)cc(OCc3ccc(F)cc3F)c(Br)c2=O)c1` belongs 0%; to `Nc1ncnc2occ(-c3ccc4c(c3)CCN4C(=O)Cc3cc(F)ccc3F)c12` [GSK2645446], 0%; to `Cc1c(Cn2c(C)c(C)n3c(=O)cc(N4CCOCC4)nc23)cccc1C(F)(F)F` [GSK2328680], 0%.
Still for that read-out and setting: to `Cc1ccc(-c2nc(Nc3ccncc3)c3ccccc3n2)s1` [GSK189015] belongs 1%.
Turning to `O=C1NC(=O)C(c2ccc(Cl)cc2)=C1Nc1cccc(Cl)c1` [SB-317651], the “%Inh” value is listed as 0%.
On the same count and under the same terms, the value for `Cn1cnc2c(N)ncnc21` [SKF-97623] was 0%; that for `Cc1ccc(NC(=O)Nc2ccccc2)cc1-c1ccc(C(=O)Nc2ccncc2)cc1` [GSK1398471] was 0%.
Still for that read-out and setting: to `CCn1c(-c2c(N)noc2C)nc2cnccc21` [SB-737856] belongs 10%.
The same measure, in the same setting: to `COc1ccc(Nc2nccc(-c3ccc(NC(=O)c4cc5cc(F)ccc5[nH]4)cc3)n2)cc1` [GSK1229496] belongs 0%; to `Nc1cccc(-c2ccc3c(N)n[nH]c3c2)n1` [GSK2192730], 0%.
With `CS(=O)(=O)CCNCc1nc(-c2ccc3ncnc(Nc4ccc(OCc5ccccc5)c(Cl)c4)c3c2)cs1.Cl` [GW582764], the “%Inh” value came to 0%.
Turning to `COc1ccc(Nc2nccc(N3CCC(NC(=O)C(C)c4ccc(Cl)cc4)C3)n2)cc1` (stereo not drawn) [GSK1379735], the “%Inh” value turned out to be 61%.
Still for that read-out and setting: to `Cc1cnc(N)c(/C=C/c2cncc(C(=O)NCCc3ccc(Cl)cc3Cl)c2)c1.Cl` [GSK190937] belongs 0%.
Same read-out and setting: to `O=C(Nc1n[nH]c2nc(-c3cccs3)c(Br)cc12)C1CC1` [SB-735297] belongs 0%.

A further experiment deals with LYN. The note with it: concentration: 1 μM, replicates: in singlicate; n = 1.
For the compound `COC(=O)C(Cc1ccccc1)NC(=O)NC1CCN(c2ccnc(Nc3ccc(F)cc3)n2)C1` (stereo not drawn) [GSK1379714], the “%Inh” value is listed as 22%.
Same read-out and setting: the value for `CSc1ccc(-c2nc3n(c2-c2ccncc2)CCC3)cc1` [SKF-105561] was 8%.
`COc1ccc(Nc2nccc(N3CCC(NC(=O)c4cc5ccccc5s4)C3)n2)cc1` (stereo not drawn) [GSK1379738]: the “%Inh” value was 0%.
Still for that read-out and setting: to `Cc1ccc(NC(=O)Nc2ccc(Cl)cc2)cc1-c1ccc(C(=O)Nc2ccncc2)cc1` [GSK1398472] belongs 30%; to `CC(C)c1ccc(O)cc1Nc1ccnc2ccc(C(F)(F)F)cc12` [GW482059], 0%.
Turning to `COC(=O)c1cccc(NC(=O)NC2CCN(c3ccnc(Nc4ccc(F)cc4)n3)C2)c1` (stereo not drawn) [GSK1379725], the “%Inh” value was 0%.
For the compound `O=c1cc(N2CCOCC2)nc2n(Cc3ccccc3F)ccn12` [GSK2297428], the “%Inh” value came to 0%.
Regarding `Cc1ccccc1-c1cc(-c2c[nH]nc2-c2ccccn2)ccn1` [GW680061], the “%Inh” value was determined as 0%.
The same measure, in the same setting: the value for `COc1ccc(Nc2nccc(NCCNC(=O)Nc3cc(C)ccc3C)n2)cc1` [GSK1379899] was 0%; that for `FC(F)(F)c1ccccc1-c1cc(-c2c[nH]nc2-c2ccccn2)ccn1` [GW679396] was 0%.
As to `Cc1ccccc1Cn1ccn2c(=O)cc(N3CCOCC3)nc12` [GSK2269905], the “%Inh” value was 0%.
Same read-out and setting: the value for `Cc1ccc(NC(=O)Nc2ccc(Cl)c(C(F)(F)F)c2)cc1-c1ccc(C(=O)Nc2ccncc2)cc1` [GSK1398470] was 42%.
On the same count and under the same terms, to `CCc1ccc(-c2ccc3c(c2)-c2n[nH]cc2S(=O)(=O)N3C)cc1` belongs 0%; to `CNCc1ccc2nc(NC(=O)c3ccc(C(C)(C)C)cc3)cn2c1`, 0%.
The same measure, in the same setting: the value for `Fc1ccc(-c2nn3cccc(F)c3c2-c2ccncc2)cc1` [GW475620] was 6%; that for `CNc1nc(-c2ccc3c(N)n[nH]c3c2)cc(N2C[C@@H](C(=O)Nc3ccccc3)CC[C@H]2C)n1` [GSK2298859] was 0%; that for `Cc1ccc(NC(=O)Nc2ccccc2F)cc1-c1ccc(C(=O)Nc2ccncc2)cc1` [GSK1398477] was 47%.
For `Cc1ccc(NC(=O)c2ccc(Cl)cc2)cc1-c1ccc(C(=O)Nc2ccncc2)cc1` [GSK1398467], the “%Inh” value was 30%.
On the same count and under the same terms, to `COC(=O)C(NC(=O)NC1CCN(c2ccnc(Nc3ccc(F)cc3)n2)C1)c1ccccc1` (stereo not drawn) [GSK1379712] belongs 7%.
As to `Nc1nccc(-c2c(-c3ccc(F)cc3)ncn2C2CCN(Cc3ccccc3)CC2)n1` [SB-219980], the “%Inh” value worked out at 0%.
Regarding `NS(=O)(=O)c1cccc(N/C=C2\C(=O)Nc3ccc(S(=O)(=O)Cc4c(Cl)cccc4Cl)cc32)c1` [GSK398099], the “%Inh” value is reported as 0%.
Take `CN1c2ccc(-c3ccc(C(N)=O)cc3)cc2-c2[nH]ncc2S1(=O)=O`: the “%Inh” value came out at 0%.
On the same count and under the same terms, to `CNC(=O)c1ccc(C)c(-n2c(C)cc(OCc3ccc(F)cc3F)c(Br)c2=O)c1` belongs 1%.
The same measure, in the same setting: to `Nc1ncnc2occ(-c3ccc4c(c3)CCN4C(=O)Cc3cc(F)ccc3F)c12` [GSK2645446] belongs 0%; to `Cc1c(Cn2c(C)c(C)n3c(=O)cc(N4CCOCC4)nc23)cccc1C(F)(F)F` [GSK2328680], 0%.
The same measure, in the same setting: to `Cc1ccc(-c2nc(Nc3ccncc3)c3ccccc3n2)s1` [GSK189015] belongs 0%; to `O=C1NC(=O)C(c2ccc(Cl)cc2)=C1Nc1cccc(Cl)c1` [SB-317651], 22%.
Consider `Cn1cnc2c(N)ncnc21` [SKF-97623], for which the “%Inh” value came out at 0%.
`Cc1ccc(NC(=O)Nc2ccccc2)cc1-c1ccc(C(=O)Nc2ccncc2)cc1` [GSK1398471]: the “%Inh” value is listed as 66%.
On the same count and under the same terms, the value for `CCn1c(-c2c(N)noc2C)nc2cnccc21` [SB-737856] was 0%; that for `COc1ccc(Nc2nccc(-c3ccc(NC(=O)c4cc5cc(F)ccc5[nH]4)cc3)n2)cc1` [GSK1229496] was 0%.
Same read-out and setting: the value for `Nc1cccc(-c2ccc3c(N)n[nH]c3c2)n1` [GSK2192730] was 0%; that for `CS(=O)(=O)CCNCc1nc(-c2ccc3ncnc(Nc4ccc(OCc5ccccc5)c(Cl)c4)c3c2)cs1.Cl` [GW582764] was 0%; that for `COc1ccc(Nc2nccc(N3CCC(NC(=O)C(C)c4ccc(Cl)cc4)C3)n2)cc1` (stereo not drawn) [GSK1379735] was 0%.
`Cc1cnc(N)c(/C=C/c2cncc(C(=O)NCCc3ccc(Cl)cc3Cl)c2)c1.Cl` [GSK190937]: the “%Inh” value is recorded as 20%.
Still for that read-out and setting: the value for `O=C(Nc1n[nH]c2nc(-c3cccs3)c(Br)cc12)C1CC1` [SB-735297] was 15%.
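Further: KINOMEscan kinase panel screen.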
